Assays:
Test in all cases: log2 ratio of Biotin-Ahx-Ub-VS probe labelling (fragment/DMSO); higher = less target engagement (more negative = stronger competition), active = hit call of the paper (q ≤ 0.05, log2 ratio ≤ -1)
Settings in all cases: compound concentration: 200 uM; treatment time: 3 h
USP34 = USP34 (UniProt Q70CQ2)
How it was run: (§1)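 Using Biotin-Ahx-Ub-VS at 0.5 µM final for 1 h, DUBs were labelled in HEK293T lysate (495 µg per sample) that had first been treated in triplicate with fragment at 200 µM or vehicle for 3 h. NeutrAvidin enrichment, LysC and trypsin digestion and diaPASEF LC-MS/MS followed. Spectronaut label-free quantities were global-median-normalised. Values are average log2 fragment/vehicle ratios by unpaired t-test, using proteins with ≥2 unique peptides.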

USP36 = target: T1, USP36 (UniProt Q9P275)
T1 sequence (whole entry): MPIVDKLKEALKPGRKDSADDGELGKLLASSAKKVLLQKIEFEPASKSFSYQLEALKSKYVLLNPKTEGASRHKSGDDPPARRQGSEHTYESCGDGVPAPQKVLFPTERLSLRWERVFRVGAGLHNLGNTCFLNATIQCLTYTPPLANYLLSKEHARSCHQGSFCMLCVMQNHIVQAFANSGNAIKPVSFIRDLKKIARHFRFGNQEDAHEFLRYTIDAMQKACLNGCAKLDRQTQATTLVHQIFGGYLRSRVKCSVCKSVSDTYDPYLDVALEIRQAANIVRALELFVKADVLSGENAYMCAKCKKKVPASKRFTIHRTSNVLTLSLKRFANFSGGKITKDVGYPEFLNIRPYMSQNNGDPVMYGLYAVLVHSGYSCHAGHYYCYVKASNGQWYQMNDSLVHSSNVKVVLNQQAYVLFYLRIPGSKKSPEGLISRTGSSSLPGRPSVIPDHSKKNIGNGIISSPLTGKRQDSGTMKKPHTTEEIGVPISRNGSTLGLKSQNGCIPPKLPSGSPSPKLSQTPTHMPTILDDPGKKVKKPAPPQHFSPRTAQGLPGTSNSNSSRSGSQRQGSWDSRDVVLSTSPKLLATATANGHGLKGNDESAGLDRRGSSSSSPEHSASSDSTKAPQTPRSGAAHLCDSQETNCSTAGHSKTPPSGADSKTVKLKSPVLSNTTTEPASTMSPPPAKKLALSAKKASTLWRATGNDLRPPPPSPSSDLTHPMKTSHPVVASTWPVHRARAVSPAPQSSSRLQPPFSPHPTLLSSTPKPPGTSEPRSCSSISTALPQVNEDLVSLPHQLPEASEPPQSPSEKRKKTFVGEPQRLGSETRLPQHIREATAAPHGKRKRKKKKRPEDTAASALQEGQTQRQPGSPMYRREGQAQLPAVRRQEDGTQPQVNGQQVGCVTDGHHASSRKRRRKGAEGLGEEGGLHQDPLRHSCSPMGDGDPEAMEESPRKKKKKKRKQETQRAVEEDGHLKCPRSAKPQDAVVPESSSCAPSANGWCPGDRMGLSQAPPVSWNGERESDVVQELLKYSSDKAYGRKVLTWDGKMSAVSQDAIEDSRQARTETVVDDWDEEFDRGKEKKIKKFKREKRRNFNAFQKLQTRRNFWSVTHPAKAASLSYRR
How it was run: as §1

USP38 = target: T2, USP38 (UniProt Q8NB14)
T2 sequence (whole entry): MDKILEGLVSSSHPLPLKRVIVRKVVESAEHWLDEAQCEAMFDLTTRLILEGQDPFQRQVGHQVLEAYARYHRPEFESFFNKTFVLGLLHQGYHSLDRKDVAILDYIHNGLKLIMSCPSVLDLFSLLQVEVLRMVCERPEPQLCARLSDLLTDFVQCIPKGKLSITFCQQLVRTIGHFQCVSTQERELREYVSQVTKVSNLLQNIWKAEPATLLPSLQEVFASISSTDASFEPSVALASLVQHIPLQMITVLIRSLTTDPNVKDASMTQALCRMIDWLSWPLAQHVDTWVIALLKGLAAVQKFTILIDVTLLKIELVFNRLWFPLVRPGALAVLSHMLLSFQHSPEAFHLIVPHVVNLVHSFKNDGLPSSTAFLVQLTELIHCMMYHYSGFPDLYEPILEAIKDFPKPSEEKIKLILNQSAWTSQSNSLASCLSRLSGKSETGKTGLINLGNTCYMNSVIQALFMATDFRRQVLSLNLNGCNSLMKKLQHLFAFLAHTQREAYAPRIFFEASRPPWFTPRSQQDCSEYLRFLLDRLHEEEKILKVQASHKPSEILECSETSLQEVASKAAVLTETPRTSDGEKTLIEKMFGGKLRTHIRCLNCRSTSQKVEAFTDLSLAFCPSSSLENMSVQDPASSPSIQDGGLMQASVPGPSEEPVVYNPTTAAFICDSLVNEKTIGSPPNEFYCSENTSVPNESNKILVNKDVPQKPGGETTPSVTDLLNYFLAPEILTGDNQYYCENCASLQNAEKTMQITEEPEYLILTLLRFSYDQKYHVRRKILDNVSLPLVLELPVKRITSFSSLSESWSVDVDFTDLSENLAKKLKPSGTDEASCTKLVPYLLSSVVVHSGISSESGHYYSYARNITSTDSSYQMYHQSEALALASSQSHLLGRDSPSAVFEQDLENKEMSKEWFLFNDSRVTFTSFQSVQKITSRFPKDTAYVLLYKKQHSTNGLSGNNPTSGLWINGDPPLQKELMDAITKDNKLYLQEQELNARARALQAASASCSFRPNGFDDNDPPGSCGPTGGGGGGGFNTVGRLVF
How it was run: as §1

USP39 = target: T3, USP39 (UniProt Q53GS9)
T3 sequence (whole entry): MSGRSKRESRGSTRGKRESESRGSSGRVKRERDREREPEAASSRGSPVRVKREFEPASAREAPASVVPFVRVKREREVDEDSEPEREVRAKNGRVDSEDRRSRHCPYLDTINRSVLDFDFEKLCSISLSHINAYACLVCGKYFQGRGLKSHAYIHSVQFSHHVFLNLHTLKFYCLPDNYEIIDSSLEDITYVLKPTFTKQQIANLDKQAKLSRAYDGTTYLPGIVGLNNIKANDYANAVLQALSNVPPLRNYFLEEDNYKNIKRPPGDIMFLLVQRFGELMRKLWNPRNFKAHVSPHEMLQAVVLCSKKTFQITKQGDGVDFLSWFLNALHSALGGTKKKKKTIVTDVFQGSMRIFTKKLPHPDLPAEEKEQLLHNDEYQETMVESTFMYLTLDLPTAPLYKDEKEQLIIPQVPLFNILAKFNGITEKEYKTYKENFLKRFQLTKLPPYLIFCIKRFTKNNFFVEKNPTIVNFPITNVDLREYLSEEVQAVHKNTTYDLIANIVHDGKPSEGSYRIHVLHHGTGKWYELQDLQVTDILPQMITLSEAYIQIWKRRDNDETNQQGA
How it was run: as §1

USP4 = target: T4, USP4 (UniProt Q13107)
T4 sequence (whole entry): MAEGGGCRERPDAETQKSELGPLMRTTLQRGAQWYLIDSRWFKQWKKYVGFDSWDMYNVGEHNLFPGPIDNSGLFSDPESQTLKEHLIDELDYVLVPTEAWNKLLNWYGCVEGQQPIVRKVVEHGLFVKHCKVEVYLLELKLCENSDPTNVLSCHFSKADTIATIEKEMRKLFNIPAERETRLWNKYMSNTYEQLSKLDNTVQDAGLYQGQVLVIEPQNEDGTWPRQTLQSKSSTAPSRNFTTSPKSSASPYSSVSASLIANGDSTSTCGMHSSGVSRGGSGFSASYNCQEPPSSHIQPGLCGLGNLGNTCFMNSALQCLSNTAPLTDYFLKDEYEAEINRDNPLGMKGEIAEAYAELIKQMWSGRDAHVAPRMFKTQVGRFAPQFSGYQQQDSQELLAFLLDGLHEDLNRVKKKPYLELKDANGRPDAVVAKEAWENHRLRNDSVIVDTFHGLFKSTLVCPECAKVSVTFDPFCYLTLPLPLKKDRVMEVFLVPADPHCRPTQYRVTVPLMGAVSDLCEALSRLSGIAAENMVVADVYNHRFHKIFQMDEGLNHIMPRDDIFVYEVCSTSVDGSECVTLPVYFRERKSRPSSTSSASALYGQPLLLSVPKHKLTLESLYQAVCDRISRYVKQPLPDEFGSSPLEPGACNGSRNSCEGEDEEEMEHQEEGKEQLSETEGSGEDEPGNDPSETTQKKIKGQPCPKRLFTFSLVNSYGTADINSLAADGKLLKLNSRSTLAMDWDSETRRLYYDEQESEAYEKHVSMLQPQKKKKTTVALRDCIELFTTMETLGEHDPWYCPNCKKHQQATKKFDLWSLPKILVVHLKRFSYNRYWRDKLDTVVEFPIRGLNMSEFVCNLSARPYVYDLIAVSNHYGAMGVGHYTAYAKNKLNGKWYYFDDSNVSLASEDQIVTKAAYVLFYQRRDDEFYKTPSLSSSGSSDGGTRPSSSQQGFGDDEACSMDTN
How it was run: as §1

Measured: log2 ratio of Biotin-Ahx-Ub-VS probe labelling

USP34, sequence (Q70CQ2 whole entry, the tested form may be a part): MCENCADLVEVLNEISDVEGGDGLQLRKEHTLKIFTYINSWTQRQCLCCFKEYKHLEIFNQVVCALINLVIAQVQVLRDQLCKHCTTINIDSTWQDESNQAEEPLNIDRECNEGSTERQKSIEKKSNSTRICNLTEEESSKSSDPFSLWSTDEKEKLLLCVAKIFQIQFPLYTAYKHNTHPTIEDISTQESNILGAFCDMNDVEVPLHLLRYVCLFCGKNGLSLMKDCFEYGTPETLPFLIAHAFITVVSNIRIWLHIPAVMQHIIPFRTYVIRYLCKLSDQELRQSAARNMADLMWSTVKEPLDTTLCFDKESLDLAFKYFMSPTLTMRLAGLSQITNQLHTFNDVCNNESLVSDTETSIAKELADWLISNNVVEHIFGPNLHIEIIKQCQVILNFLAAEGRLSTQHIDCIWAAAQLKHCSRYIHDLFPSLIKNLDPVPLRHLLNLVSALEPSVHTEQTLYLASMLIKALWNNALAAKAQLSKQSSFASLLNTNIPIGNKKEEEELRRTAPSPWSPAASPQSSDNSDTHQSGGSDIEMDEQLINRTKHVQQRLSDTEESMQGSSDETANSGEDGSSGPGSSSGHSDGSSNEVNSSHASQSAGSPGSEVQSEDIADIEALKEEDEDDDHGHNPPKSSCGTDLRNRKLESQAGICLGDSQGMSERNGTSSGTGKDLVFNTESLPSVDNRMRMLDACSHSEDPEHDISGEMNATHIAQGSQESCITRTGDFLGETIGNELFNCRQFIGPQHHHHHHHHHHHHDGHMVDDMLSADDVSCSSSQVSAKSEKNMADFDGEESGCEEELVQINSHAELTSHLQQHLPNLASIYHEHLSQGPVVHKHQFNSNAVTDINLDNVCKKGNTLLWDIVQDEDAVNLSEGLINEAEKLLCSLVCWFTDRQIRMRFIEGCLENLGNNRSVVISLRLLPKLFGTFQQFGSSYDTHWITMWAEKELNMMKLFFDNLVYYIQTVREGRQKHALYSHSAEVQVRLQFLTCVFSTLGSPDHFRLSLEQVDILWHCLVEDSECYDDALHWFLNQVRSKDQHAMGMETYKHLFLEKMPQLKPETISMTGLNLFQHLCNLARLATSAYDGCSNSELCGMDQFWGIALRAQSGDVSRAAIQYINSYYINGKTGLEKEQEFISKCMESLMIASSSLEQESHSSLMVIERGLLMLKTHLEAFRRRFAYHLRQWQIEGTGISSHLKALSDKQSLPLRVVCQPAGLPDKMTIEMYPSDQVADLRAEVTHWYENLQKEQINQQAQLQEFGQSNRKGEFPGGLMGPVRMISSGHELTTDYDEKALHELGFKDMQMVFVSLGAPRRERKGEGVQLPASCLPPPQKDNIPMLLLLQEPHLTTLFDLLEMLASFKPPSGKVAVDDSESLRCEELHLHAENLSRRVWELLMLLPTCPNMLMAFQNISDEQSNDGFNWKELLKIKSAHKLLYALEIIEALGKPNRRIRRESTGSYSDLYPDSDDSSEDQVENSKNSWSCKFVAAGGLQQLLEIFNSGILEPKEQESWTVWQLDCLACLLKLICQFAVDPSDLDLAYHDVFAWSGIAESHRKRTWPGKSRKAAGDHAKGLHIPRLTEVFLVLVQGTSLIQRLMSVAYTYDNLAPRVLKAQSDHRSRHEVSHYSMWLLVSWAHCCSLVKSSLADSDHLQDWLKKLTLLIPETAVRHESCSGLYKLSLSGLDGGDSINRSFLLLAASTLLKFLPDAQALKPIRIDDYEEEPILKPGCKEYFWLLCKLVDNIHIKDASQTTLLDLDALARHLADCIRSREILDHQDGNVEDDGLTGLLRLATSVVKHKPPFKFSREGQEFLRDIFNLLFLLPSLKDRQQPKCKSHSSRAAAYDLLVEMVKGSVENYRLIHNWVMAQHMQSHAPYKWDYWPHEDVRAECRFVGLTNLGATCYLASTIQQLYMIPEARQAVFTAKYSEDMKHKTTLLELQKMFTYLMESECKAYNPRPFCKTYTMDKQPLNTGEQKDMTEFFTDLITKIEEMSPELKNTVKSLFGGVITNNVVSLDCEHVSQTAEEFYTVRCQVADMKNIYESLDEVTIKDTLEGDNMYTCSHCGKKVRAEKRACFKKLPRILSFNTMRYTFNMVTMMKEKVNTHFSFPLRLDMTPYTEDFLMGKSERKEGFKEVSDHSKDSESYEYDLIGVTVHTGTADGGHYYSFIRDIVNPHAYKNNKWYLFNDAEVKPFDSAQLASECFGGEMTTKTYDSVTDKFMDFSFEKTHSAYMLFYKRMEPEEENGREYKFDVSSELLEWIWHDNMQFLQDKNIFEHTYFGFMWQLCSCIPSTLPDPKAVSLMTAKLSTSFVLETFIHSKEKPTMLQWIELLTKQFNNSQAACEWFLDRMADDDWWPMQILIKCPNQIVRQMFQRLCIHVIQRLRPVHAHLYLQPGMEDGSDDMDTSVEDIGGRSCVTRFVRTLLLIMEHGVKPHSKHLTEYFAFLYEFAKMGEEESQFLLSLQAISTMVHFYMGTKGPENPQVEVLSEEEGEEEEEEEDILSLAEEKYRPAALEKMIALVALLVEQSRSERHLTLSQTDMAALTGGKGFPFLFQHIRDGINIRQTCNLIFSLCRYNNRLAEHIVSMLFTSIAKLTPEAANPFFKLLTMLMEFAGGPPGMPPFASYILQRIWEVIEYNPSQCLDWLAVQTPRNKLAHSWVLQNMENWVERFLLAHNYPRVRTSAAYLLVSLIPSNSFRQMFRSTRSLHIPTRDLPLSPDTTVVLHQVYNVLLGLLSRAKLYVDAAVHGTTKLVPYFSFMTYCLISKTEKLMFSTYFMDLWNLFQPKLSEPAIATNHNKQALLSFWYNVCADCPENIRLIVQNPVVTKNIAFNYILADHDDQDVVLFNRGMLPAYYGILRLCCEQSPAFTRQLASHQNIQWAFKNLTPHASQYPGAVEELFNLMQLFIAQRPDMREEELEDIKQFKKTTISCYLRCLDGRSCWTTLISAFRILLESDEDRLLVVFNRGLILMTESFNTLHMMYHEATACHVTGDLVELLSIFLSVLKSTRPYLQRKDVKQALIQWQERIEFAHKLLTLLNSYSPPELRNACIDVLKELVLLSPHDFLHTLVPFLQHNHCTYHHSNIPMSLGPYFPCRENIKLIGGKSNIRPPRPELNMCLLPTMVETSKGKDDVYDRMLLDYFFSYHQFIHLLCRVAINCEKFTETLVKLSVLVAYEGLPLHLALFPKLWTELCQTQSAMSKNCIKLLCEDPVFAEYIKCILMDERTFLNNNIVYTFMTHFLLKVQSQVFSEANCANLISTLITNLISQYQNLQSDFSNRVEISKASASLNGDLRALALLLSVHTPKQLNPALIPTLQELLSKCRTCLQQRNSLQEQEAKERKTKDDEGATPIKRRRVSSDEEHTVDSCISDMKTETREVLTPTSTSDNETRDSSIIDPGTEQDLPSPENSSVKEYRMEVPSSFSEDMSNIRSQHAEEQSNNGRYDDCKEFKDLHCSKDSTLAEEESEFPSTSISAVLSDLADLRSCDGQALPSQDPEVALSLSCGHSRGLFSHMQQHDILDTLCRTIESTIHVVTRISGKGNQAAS

Cl.Cn1nccc1C(NC(=O)CCl)c1ccccc1 (stereo not given)
inactive: USP34 -0.0966 | USP36 0.193 | USP38 -0.0261 | USP39 0.0185 | USP4 -0.116

Source: the supplement of paper PMC11732987, “Enantioselective OTUD7B fragment discovery through chemoproteomics screening and high-throughput optimisation” (Communications Chemistry, 2025)
